PubChem BioAssay (NCATS)
Records with an inconclusive call do not appear. Activity calls are given as the source filed them. Calls follow the shape of the dose curve; as a rule, active = well fitted curve in the direction sought with a large enough effect; inconclusive = small, poorly fitted or top-dose-only effect, or another doubt; inactive = no such curve, though single readings can be large; an effect the other way counts as inactive or inconclusive.

Assays:
[1] = target: Cellular tumor antigen p53 (Homo sapiens) (UniProt P04637); assay: Primary qHTS for small molecule compounds that upregulate eGFP-tagged delta133p53alpha (in N-terminal) cells. (AID 2060322); details: NCI-H358 eGFP-delta133p53alpha fluorescence, 24 h; activation: hits give high values;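 also: 0% = DMSO vehicle and 100% = reference activator; nearly all actives have a fitted effect of over 75% in size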
How it was run: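 NCI-H358 cells pre-induced 24 h with 10 ng/ml doxycycline to express N-terminal eGFP-delta133p53alpha, then dosed 24 h at 37C without doxycycline; fixed, Hoechst-stained, GFP intensity by laser scanning cytometry, normalized to DMSO (0%) and 57.5 uM 5-azacytidine (100%).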

[2] = target: Aldehyde dehydrogenase, mitochondrial (Homo sapiens) (UniProt P05091); assay: qHTS for Inhibitors of the Aldehyde Dehydrogenase Family (ALDH2) Primary screen (AID 2061308); details: ALDH2 enzyme inhibition qHTS, 1536-well; series mostly up to 56 µM;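 also: plate controls were vehicle for no effect and reference inhibitor for full effect; nearly all actives have a fitted effect of over 55% in size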
[3] = target: Retinaldehyde dehydrogenase 3 (Homo sapiens) (UniProt P47895); assay: qHTS for Inhibitors of the Aldehyde Dehydrogenase Family (ALDH1A3) Primary screen (AID 2061315); details: ALDH inhibition qHTS; series mostly up to 56 µM;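 also: plate controls were DMSO vehicle for no effect and reference inhibitor for full effect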

Sequence of Cellular tumor antigen p53 (Homo sapiens) (P04637 whole entry, looked up): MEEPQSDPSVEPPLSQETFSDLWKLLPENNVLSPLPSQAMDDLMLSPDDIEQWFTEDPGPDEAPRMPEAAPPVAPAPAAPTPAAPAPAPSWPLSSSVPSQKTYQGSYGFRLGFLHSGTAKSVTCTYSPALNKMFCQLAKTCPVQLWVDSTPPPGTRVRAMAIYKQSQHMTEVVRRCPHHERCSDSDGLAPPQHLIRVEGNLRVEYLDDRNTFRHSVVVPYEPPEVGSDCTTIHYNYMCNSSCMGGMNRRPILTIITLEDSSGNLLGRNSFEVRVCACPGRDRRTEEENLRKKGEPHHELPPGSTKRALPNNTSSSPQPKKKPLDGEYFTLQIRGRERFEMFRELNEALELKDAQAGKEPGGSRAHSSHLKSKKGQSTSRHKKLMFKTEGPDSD

C=C(C(=O)O)[C@@H]1CC=C(CCC(C)=O)[C@@H](C)CC1
inactive: activation [1] 8.93% | Potency [2] | Potency [3]

CC(=O)O[C@H]1CC(C)(C)CC2[C@]13CO[C@@]21CCC2[C@@]4(C)CC[C@H](O[C@@H]5OC[C@H](O[C@@H]6O[C@H](CO)[C@@H](O)[C@H](O)[C@H]6O[C@@H]6OC[C@@H](O)[C@H](O)[C@H]6O)[C@H](O)[C@H]5O[C@@H]5O[C@H](CO)[C@@H](O)[C@H](O)[C@H]5O)[C@@](C)(CO)C4CC[C@@]2(C)[C@]1(C)C[C@H]3O (stereo partly specified)
inactive: activation [1] -17.9% | Potency [2] | Potency [3]

COC1CC(=O)CCC(C)OC(=O)CC1O (stereo unspecified)
inactive: activation [1] -6.87% | Potency [2] | Potency [3]

C=CC(C)(O)CC/C=C(\C)C(=O)OC1C(O)C(CO)OC(OC(=O)C23CCC(C)(C)CC2C2=CCC4C5(C)CCC(OC6OC(COC7OCC(OC(C)=O)C(O)C7OC7OC(COC(C)=O)C(O)C(O)C7O)C(O)C(O)C6O)C(C)(C)C5CCC4(C)C2(C)C(O)C3O)C1OC1OCC(OC2OCC(O)C(OC3OCC(O)C(O)C3O)C2O)C(O)C1O (stereo unspecified)
inactive: activation [1] -9.16% | activity change, negative = inhibition [2] 5.34% [at 11.2 µM] | activity change, negative = inhibition [3] 15% [at 11.2 µM]

CCC(CC)(NC(=O)C(C)C)C(=O)N[C@@H](CCCN=C(N)N)C(=O)NC1(C(=O)NC(c2ccc(F)cc2)c2ccc(F)cc2)CCCC1
inactive: activation [1] -15.7% | Potency [2] | Potency [3]

CC(c1c[nH]c2ccccc12)C(O)C(=O)O (stereo unspecified)
inactive: activation [1] -11.5% | Potency [2] | Potency [3]

C/C=C/C=C/[C@@H]1O[C@](O)([C@H](CC)C(=O)NC/C=C/C=C(\C)[C@@H](OC)[C@@H](C)C2OC(/C=C/C=C/C=C(\C)C(=O)c3c(O)cc[nH]c3=O)[C@H](O)[C@@H]2O)[C@H](O)[C@H](O)C1(C)C (stereo partly specified)
inactive: activation [1] -1.79% | Potency [2] | Potency [3]

CCC1=C(C)C(=O)C(C)CC12C(=O)CCC2C(=O)O (stereo unspecified)
inactive: activation [1] -11.5% | Potency [2] | Potency [3]

CN1CCN(C(=O)c2cc3cc(Cl)ccc3[nH]2)CC1
inactive: activation [1] -0.893% | Potency [2] | Potency [3]

COc1cc(C2OCC3(O)C(c4ccc(O[C@@H]5O[C@H](CO)[C@@H](O)[C@H](O)[C@H]5O)c(OC)c4)OCC23O)ccc1O (stereo partly specified)
inactive: activation [1] -6.11% | Potency [2] | Potency [3]

C=C1C2(C)CC3C4(C)C=CC(=O)OC(C)(C)C4CCC3(C)C1(C(=O)OC)C(=O)C(C)(O)C2=O (stereo unspecified)
inactive: activation [1] -21.4% | Potency [2] | Potency [3]

Cc1c(O)cc2c(c1O)COC1(O)CCCOC21 (stereo unspecified)
inactive: activation [1] -17.6% | Potency [2] | Potency [3]

C/C=C/C=C/C(=O)N1CC[C@]23c4ccccc4N[C@H]4N(C)c5cccc6c5[C@@]42CCN([C@H]6C2OC2(C)C)[C@H]13 (stereo partly specified)
inactive: activation [1] 15.3% | Potency [2] | Potency [3]

O=C(c1ccc(F)cc1)N1CCCC(c2nc(-c3ccc(F)cc3)no2)C1 (stereo unspecified)
inactive: activation [1] -1.91% | Potency [2] | Potency [3]

CC1=C2CC3OC3(C)CCC3OC3(C)CC2OC1=O (stereo unspecified)
inactive: activation [1] 9.82% | Potency [2] | Potency [3]

Cc1ccc(-c2ncccn2)c(C(=O)N2C[C@H](COc3ccc(F)cn3)CC[C@H]2C)c1
inactive: activation [1] -14.3% | Potency [2] | Potency [3]

C[C@@H]1O[C@@H](O[C@H]2[C@H](O[C@H]3[C@H](O[C@H]4CC[C@@]5(C)C(CC[C@]6(C)C5CC=C5[C@@H]7CC(C)(C)C[C@@H](O)[C@]7(C)CC[C@]56C)[C@@]4(C)CO)O[C@H](C(=O)O)[C@@H](O)[C@@H]3O)O[C@H](C(=O)O)[C@H](O)[C@@H]2O)[C@H](O)[C@H](O)[C@H]1O (stereo partly specified)
inactive: activation [1] 6.87% | Potency [2] | Potency [3]
